GRIN3A LBD mod: modulates the human NR3A ligand-binding domain. NR3A LBD differential scanning fluorimetry, Tm shift; 0% = protein alone, 100% = glycine-bound protein. Tm shift relative to glycine control, % at 25 µM. 340,000 tested, 2.5% active. AID 1259313;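 active = melting temperature shift of at least 10% of the positive control shift, at one fixed dose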
AHR act: activates the human aryl hydrocarbon receptor; AHR-responsive luciferase reporter cells, luminescence; P35869; 320,000 tested, 2.5% active; activation, % at 5 µM; in the data active = activation above about 47%;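 also: 0% = vehicle wells and 100% = reference agonist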
ADAM10 inh: ADAM10 inhibition, QFRET primary screen | O14672 | recombinant ADAM10, EDANS/DABCYL FRET peptide cleavage, 3 h | inhibition, % at 7 µM | 370,000 tested, 0.62% active | AID 720582;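 active = inhibition above a per-campaign cutoff equal to the mean of compounds falling between control-based bounds plus 3 SD, cut at about 20% in these data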;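 also: 0% = DMSO wells while the 100% control is not disclosed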
Target sequence (O14672 214-748 limits assumed): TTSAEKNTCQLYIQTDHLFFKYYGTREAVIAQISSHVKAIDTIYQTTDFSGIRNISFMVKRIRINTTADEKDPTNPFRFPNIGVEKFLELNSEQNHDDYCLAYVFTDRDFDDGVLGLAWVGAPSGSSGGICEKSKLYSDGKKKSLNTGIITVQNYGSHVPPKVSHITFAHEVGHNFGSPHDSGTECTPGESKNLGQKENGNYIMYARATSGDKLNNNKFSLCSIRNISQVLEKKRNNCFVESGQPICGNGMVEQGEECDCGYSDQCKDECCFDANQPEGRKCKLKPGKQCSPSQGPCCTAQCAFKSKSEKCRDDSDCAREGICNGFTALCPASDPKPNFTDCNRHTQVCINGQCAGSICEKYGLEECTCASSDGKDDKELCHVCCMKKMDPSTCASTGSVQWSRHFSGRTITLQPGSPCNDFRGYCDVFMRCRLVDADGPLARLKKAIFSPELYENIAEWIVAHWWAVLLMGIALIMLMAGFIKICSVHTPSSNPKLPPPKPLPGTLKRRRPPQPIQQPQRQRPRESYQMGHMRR
KLK7 zymogen act: proKLK7 (human) activation, primary screen; 370,000 tested, 0.9% active; activation, % at 7 µM; purified proKLK7, EDANS-DABCYL substrate fluorescence; 100% is mature enzyme control, 0% vehicle; AID 652039;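 active = activation above the mean of all tested compounds plus 3 SD, computed per campaign excluding outliers beyond control limits, cut at about 13% in these data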
ADAM17 inh: inhibits human ADAM17. recombinant ADAM17, EDANS/DABCYL FRET peptide cleavage. P78536. inhibition, % at 6.95 µM. 370,000 tested, 0.83% active;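 active = inhibition above the mean of compounds lying between control limits plus 3 SD, set per campaign, cut at about 8.5% in these data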;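 also: 0% = DMSO-only wells as the low control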
rCAG binder: binds r(CAG) RNA repeats; r(CAG) RNA repeat, TO-PRO-1 dye displacement fluorescence; inhibition, % at 3 µM; 370,000 tested, 1.3% active;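 active = inhibition above the plate cutoff, the mean of all test compounds on that plate plus 3 SD, cut at about 35% in these data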;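 also: 0% = DMSO alone and 100% = 100 µM mitoxantrone as full dye displacement; higher means more dye released from RNA so lower well fluorescence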
proKLK7 act conf: proKLK7 activation, confirmation; shares compounds with KLK7 zymogen act; purified proKLK7, EDANS-DABCYL substrate fluorescence; scaled: vehicle 0, mature enzyme 100; activation, % at 7 µM; 3,200 tested, 68% active;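 active = activation, as change over the incubation, above the mean of all tested compounds plus 3 SD, cut at about 13% in these data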
EDANS interfere: counter-screen for kallikrein-7 activators: EDANS-DABCYL optical interference | shares compounds with KLK7 zymogen act | EDANS-DABCYL substrate fluorescence interference, no enzyme, 4 h; solvent 0%, active enzyme control 100% | activation, % at 7 µM | 3,200 tested, 80% active | AID 686952;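 active = activation above the all-compound mean plus 3 SD, ignoring values outside control-based bounds, cut at about 4.8% in these data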;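 also: value is the 4 h activation minus the activation read at time zero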
EDANS interf: counter-screen for kallikrein-7 activators: EDANS-DABCYL interference, dose response; shares compounds with KLK7 zymogen act; EDANS-DABCYL peptide fluorescence interference, no enzyme; EC50, µM; 250 tested, 20% active; AID 720493;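 active = compounds that raise the fluorescence signal in this interference counterscreen, with EC50 at or below 10 µM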;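 also: intact quenched peptide substrate alone read at 355 nm excitation and 520 nm emission; signal is fluorescence gain from T0 to T4 after four hours at room temperature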
The depositor's hits bear a star; i = inactive; nt = no result shown. In the library only some 7% were active in any assay of this set; here they are far more common.

SMILES	GRIN3A LBD mod	AHR act	ADAM10 inh	KLK7 zymogen act	ADAM17 inh	rCAG binder	proKLK7 act conf	EDANS interfere	others
CCOC(=O)[C@@]12CCC3=C1N(CCC3)C(=O)[C@H](CC(=O)N1CCOCC1)C2	nt	nt	-11	0	-5	1	nt	nt
COc1ccc(-c2cc(C(=O)N(C)CC(=O)Nc3ccccc3C(F)(F)F)c3ccccc3n2)cc1OC	6	nt	-78	14*	-18	3	2	9.0*
COc1ccc2oc(=O)c(C(=O)N3CCN(C(=O)c4ccccc4)CC3)cc2c1	-5	2	i	21*	-211	-2	25*	16*	EDANS interf=>70
Cc1ccc(S(=O)(=O)N2C[C@H]3C(=O)C[C@@H](c4ccccc4)N(S(C)(=O)=O)[C@H]3C[C@H]2c2ccccc2)cc1	nt	nt	15	-1	7	8	nt	nt
COc1ccc(-c2cc(=Nc3c(C)n(C)n(-c4ccccc4)c3=O)c3ccccc3o2)cc1	-2	8	i	40*	i	-8	43*	53*
O=C(O)c1cccc(S(=O)(=O)Nc2cccc(S(=O)(=O)Nc3ccc(Br)cc3)c2)c1	-2	nt	3	0	1	31	nt	nt
COc1cccc(CN(C)C(=O)[C@@H](Cc2ccccc2)NC(=O)[C@H]2O[C@@H](n3ccc(=O)[nH]c3=O)[C@H](O)[C@@H]2O)c1	nt	nt	-2	0	-3	1	nt	nt
O=C1CCC(C(=O)OCc2cc(=O)oc3ccc4ccccc4c23)=NN1	-2	7	i	145*	-244	6	357*	371*
CC(C)(C)CC(C)(C)Nc1c(-c2ccc(O)cc2)nc2cnccn12	-4	1	i	39*	i	-3	-118	-104
NC(=O)COc1cc2oc(=O)c3c(c2cc1Cl)CCCC3	-1	-2	-157	1	-64	2	nt	nt
Cc1ccc(-c2cnc3cccnn23)cc1F	nt	nt	i	23*	-276	5	5	7.6*
COc1cc(-c2nc3cnccn3c2Nc2ccc3c(c2)OCCO3)ccc1O	1	5	-14	-1	2	1	nt	nt
CCOc1ccccc1NC(=O)Nc1cccc(NC(C)=O)c1	-20	18	-1	1	-2	0	nt	nt
CCOC(=O)c1c(-c2ccccc2)oc2ccc(OCC(O)CN(C)C)cc12 (stereo not given)	-1	0	i	17*	-144	7	-13	-11
O=C(COC(=O)c1ccccc1SCC(=O)N1CCCC1)NC1CCS(=O)(=O)C1 (stereo not given)	0	1	1	0	-2	0	nt	nt
COc1ccc(S(=O)(=O)NCCc2cn3nc(C)c(C)nc3n2)cc1C	-1	1	i	33*	-415	4	37*	45*
CCOC(=O)c1nn(-c2ccc3c(c2)CCN3C(C)=O)cc1O	1	1	i	175*	i	-1	-4	19*
Cc1coc2cc3oc(=O)c(CC(=O)N(C)CC(=O)O)c(C)c3cc12	2	-1	i	13*	-272	8	14*	17*
CN(c1ccccc1)S(=O)(=O)c1cccc(NC(=O)C2=NN(c3ccccc3)C(=O)CC2)c1	-3	29	-5	53*	-2	8	12	8.6*
COc1ccc(NC(=O)CN(C)CC(=O)N(C)C2(C#N)CCC(C)CC2)cc1 (stereo not given)	-1	3	-12	0	-2	0	nt	nt
COC(=O)C1=CN(C)C=C(C(=O)OC)C1c1ccccc1Cl	-4	1	i	24*	-415	0	76*	77*
Cc1c(C)c2ccc(OC(C)C(=O)NCCCN3CCOCC3)c(C)c2oc1=O (stereo not given)	4	0	-161	2	-53	-4	nt	nt
COc1ccc(O)c(C(=O)CC(=O)c2cccnc2)c1	0	nt	i	55*	-336	1	229*	235*
Cc1cccc(C(=O)OC2CCOC2=O)c1C (stereo not given)	1	-1	0	-1	-5	2	nt	nt
CCOC(=O)[C@]12CCC=C1N(Cc1ccc3c(c1)OCO3)C(=O)[C@H](CC(=O)NCc1ccc(C)o1)C2	nt	nt	-10	0	-3	3	nt	nt
SMILES	GRIN3A LBD mod	AHR act	ADAM10 inh	KLK7 zymogen act	ADAM17 inh	rCAG binder	proKLK7 act conf	EDANS interfere	others
CC(C)CCNC(=O)c1cc2c(=O)n3ccccc3nc2s1	2	-7	i	63*	i	2	33*	41*
COc1ccc(C2Nc3ccccc3C(=O)N2NC(C)=O)c(OC)c1 (stereo not given)	-4	0	i	21*	-285	-4	20*	16*	EDANS interf=>70
COC(=O)c1c(N)n(-c2ccc(NC(C)=O)cc2)c2nc3ccccc3nc12	1	4	i	24*	i	-1	76*	73*
COCCNS(=O)(=O)c1ccc2c3c(cccc13)C(=O)N2C	1	6	i	28*	-189	0	78*	88*
COc1ccc(/C=C(/NC(=O)c2ccc(Br)o2)C(=O)Nc2cccc(C(=O)O)c2)cc1	nt	nt	-15	0	-2	9	nt	nt
COc1ccc(N2C(=O)CC(N3CCN(Cc4ccc5c(c4)OCO5)CC3)C2=O)cc1 (stereo not given)	-1	1	-8	53*	-5	-6	0	0
Cc1ccc(N/N=C(\C#N)C(=N)N2CCCCCC2)cc1	5	26	0	1	-5	-1	nt	nt
Cc1ccc(C)c(OCc2cc(C(=O)N(C)Cc3ccccn3)no2)c1	0	0	-1	0	0	2	nt	nt
C[C@H]1[C@H](NC(=O)c2ccc(Cl)cc2)CC[C@@]23CCCN2C(=O)CCC[C@@H]13	nt	nt	-2	nt	-4	nt	nt	nt
COCC(C)n1c(SCC(=O)Nc2cc(C)on2)nc2ccccc2c1=O (stereo not given)	4	nt	-1	0	-4	-6	nt	nt
O=C(CCNS(=O)(=O)c1ccccc1)NCC1CCCCC1	0	nt	2	0	0	-3	nt	nt
COc1ccc(C)cc1S(=O)(=O)Nc1cccc(-c2cn3cccnc3n2)c1	3	5	i	18*	-316	4	-18	-25
Cc1ccc(-c2cc(C(=O)NN3CCOCC3)c3cc(Br)ccc3n2)o1	0	2	-351	52*	-116	8	-185	-137

Screening data deposited in PubChem BioAssay by several laboratories.
